# Data taken from PubChem BioAssay AID743129 (Broad Institute, 2013).
# Entries with a potency or affinity are not part of this list. Calls of active or inactive are those of the source.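 The calls were made as follows: active = cytotoxic compounds whose fitted half-maximal concentration is at most twice the highest valid tested dose; inconclusive = flat curve with 30 to 70% cell loss, or poor fit; inactive = the rest, including signal rising instead of falling.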
# Test: HepG2 cell cytotoxicity, dose response, cytotoxicity control, ATP luminescence, dry powder, set 2 (AID 743129)
# Conditions: HepG2 viability, ATP luminescence (CellTiter-Glo), 72 h; series mostly up to 26 µM; activity change, negative = cytotoxicity: at the top concentration
Structure (SMILES),"activity change, negative = cytotoxicity",outcome
S=c1[nH]c2ccccc2n1CCOc1ccc(Cl)cc1,-7.15% (inactive),
COC(=O)C1=C(C)N(Cc2ccc(Br)cc2)C(=S)NC1c1ccc(OC)cc1 (stereo not given),-26.8% (inactive),
Fc1cccc2c1[nH]c(=S)n2CCOc1ccccc1,12.8% (inactive),
Cc1ccc(C(C)C)c(OCCn2c(=S)[nH]c3ccccc32)c1,39.7% (inactive),
Cc1ccc(OCCn2cnc3ccccc32)cc1,-2.07% (inactive),
Cc1cccc(OCCn2c(=S)[nH]c3cc(C(F)(F)F)ccc32)c1,-10.2% (inactive),
Fc1ccccc1OCCn1c(=S)[nH]c2ccccc21,-13% (inactive),
CCOc1ccc(OCCn2c(=S)[nH]c3ccccc32)cc1,-26.2% (inactive),
Cc1ccc(OCCn2c(=S)[nH]c3ccccc32)c(C(C)C)c1,,inactive
Cc1ccc(OCCn2c(=S)[nH]c3ccccc32)cc1,-23.9% (inactive),
Cc1ccccc1OCCn1c(=S)[nH]c2ccccc21,-14.9% (inactive),
O=c1[nH]c2ccccc2n1CCOc1ccccc1,,inactive
CCOC(=O)c1c(-c2ccc(F)cc2)csc1NC(=O)CN1CCN(C)CC1,21.1% (inactive),
CCOC(=O)c1c(-c2ccc(F)cc2)csc1NC(=O)CN1CCN(CC)CC1,-0.94% (inactive),
COC(=O)C1=C(C)N(Cc2ccccc2)C(=S)NC1c1ccc(Br)cc1 (stereo not given),-2.68% (inactive),
COC(=O)C1=C(C)N(Cc2ccc(Cl)cc2)C(=S)NC1c1ccc(Br)cc1 (stereo not given),-1.77% (inactive),
COC(=O)C1=C(C)N(Cc2ccc(Br)cc2)C(=S)NC1c1ccc(F)cc1 (stereo not given),0.837% (inactive),
S=c1[nH]c2ccccc2n1CCOc1ccccc1,-11.9% (inactive),
c1ccc(OCCn2cnc3ccccc32)cc1,-27.1% (inactive),
Cc1ccc(OCCn2c(C)nc3ccccc32)cc1,15% (inactive),
